Measurements reported in PubChem BioAssay (NCATS).
Where “and” joins values, the source holds several entries; their conditions need not be identical. Identical values can stand only once. Results filed as inconclusive are left out. Calls of active or inactive are those of the source. Unless noted, the call rests on the fitted dose curve; in most records, active means well fitted curve in either direction with a large enough effect (not every such curve was filed as active); inconclusive means small, poorly fitted or top-dose-only effect, or another doubt; inactive means flat fitted curve, though single readings scatter.

Key:
[1] = Stat Signaling Pathway (AID 446); settings: ME-180 (cervical carcinoma) SIE beta-lactamase reporter, IL-6 stimulated, 5 h;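 further: ME-180 cervical cancer cells given 40 pM IL-6 alongside compound; SIE-controlled beta-lactamase reporter measured as 460/530 nm FRET emission ratio; on the % scale 0 is the no-effect control and ±100 the full control effect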
Summary of the method: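 Normalization used AC90 stimulation (300 pM IL-6) and AC90 inhibition (125 nM pan-JAK inhibitor at 40 pM IL-6). The underlying signal is SIE-driven beta-lactamase in ME-180 cells after 5 h IL-6 exposure with compound.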

[2] = biological target: Glucocorticoid receptor (Homo sapiens) (UniProt P04150); assay: GR-GFP Redistribution (AID 450;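 active means compounds whose dose series gives a full or clear partial fitted curve of increased nuclear translocation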; further: potency means the concentration at half of the fitted maximal effect); settings: U2OS GR-GFP nuclear translocation, laser cytometry, 2 h
[3] = biological target: Glucocorticoid receptor (Homo sapiens) (UniProt P04150); assay: GR-EFC Redistribution (AID 451; calls by dose curve; further: potency means the concentration at half of the fitted maximal effect); settings: CHO-K1 GR-EFC translocation, beta-gal luminescence, 2 h
Summary of the method: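 Translocation of GR-ED fusion to nuclear EA restores b-gal, read by luminescence after 1 h room-temperature detection. Engineered CHO-K1 biosensor cells, 1,000/well, exposed 2 h at 37 C to titrations up to 46 uM final.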

[4] = biological target: Mitogen-activated protein kinase 10 (Mus musculus) (UniProt Q61831); assay: JNK3 AlphaScreen Assay (AID 530);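 further: kinase came from lysate of stimulated human HepG2 cells; signal reports phosphorylation of biotinylated GST-cJun 1-79 at Ser73 with 10 µM ATP; on the % scale 0 is the no-effect control and ±100 the full control effect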
Summary of the method: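 qHTS titrations with 15 min compound pre-incubation before adding ATP (10 uM final). Read-out: AlphaScreen of Ser73-phosphorylated biotin-GST-cJun using HepG2 lysate JNK3 activated by IL-1β and TNFα.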

[5] = biological target: 3',5'-cyclic-AMP phosphodiesterase 4B (Homo sapiens) (UniProt Q07343); assay: qHTS Assay for Inhibitors of PDE-IV (AID 607; active means well fitted activation curve with a large enough effect in the main read-out, with a control signal flat, not every such curve was filed as active; further: % of control where 0% means no effect)
Summary of the method: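 HEK293 ACTOne cells with CNG channel (1000/well), endogenous PDE4; membrane potential dye, compounds up to 22.9 uM final. Fluorescence Ex 535/Em 590; RO 20-1724 (100 uM final) as reference.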

[6] = at 38 µM (top of the series) unless noted

Sequence of Glucocorticoid receptor (Homo sapiens) (P04150 whole entry, looked up, the tested form may be a part): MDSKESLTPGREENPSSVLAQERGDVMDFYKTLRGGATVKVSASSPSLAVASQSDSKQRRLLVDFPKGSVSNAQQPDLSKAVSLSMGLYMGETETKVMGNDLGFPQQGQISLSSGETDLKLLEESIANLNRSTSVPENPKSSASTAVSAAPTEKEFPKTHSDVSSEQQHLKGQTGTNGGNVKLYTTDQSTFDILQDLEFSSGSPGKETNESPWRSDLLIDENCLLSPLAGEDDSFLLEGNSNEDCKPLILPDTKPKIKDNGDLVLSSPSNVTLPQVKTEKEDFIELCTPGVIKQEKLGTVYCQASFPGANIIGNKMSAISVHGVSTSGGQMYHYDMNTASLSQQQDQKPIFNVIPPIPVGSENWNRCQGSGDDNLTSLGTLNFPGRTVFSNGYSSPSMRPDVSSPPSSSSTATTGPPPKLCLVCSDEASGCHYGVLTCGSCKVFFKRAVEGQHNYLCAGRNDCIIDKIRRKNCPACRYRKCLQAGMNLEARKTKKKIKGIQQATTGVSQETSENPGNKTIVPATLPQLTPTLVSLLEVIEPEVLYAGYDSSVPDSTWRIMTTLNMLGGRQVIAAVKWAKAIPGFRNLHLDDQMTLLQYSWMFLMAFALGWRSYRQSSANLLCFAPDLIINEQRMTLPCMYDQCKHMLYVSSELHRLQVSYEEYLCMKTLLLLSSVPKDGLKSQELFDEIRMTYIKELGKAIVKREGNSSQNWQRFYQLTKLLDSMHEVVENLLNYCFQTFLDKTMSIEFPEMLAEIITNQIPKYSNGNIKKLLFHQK
Sequence of 3',5'-cyclic-AMP phosphodiesterase 4B (Homo sapiens) (Q07343 whole entry, looked up): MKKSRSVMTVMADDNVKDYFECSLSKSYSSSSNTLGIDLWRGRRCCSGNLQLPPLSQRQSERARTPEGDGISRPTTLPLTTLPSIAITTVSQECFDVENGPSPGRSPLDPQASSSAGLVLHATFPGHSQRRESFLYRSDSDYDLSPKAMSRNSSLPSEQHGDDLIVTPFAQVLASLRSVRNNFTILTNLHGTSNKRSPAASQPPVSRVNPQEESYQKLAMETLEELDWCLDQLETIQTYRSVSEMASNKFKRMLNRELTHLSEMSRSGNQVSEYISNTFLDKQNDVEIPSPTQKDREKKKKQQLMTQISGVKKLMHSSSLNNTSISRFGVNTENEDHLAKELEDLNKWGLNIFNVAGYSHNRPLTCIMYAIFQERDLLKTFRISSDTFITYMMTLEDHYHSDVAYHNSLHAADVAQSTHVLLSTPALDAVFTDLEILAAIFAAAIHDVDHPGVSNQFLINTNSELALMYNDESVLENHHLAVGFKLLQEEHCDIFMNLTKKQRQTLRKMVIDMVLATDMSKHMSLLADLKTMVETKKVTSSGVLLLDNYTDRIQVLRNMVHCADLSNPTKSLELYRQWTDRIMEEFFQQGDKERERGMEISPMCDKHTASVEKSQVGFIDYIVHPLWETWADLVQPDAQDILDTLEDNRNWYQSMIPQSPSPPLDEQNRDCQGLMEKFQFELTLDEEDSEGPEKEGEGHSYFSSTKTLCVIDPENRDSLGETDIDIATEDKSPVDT

Clc1ccc(N2C[C@H]3CC[C@@H](C2)N3)nn1
inactive: activity, negative = inhibition [1, 6] 37.1% | Potency [2] > 46 µM | Potency [3] > 46 µM | outcome [4] | Potency [5]

CCCN(CCC)CCc1c[nH]c2ccc(C(N)=O)cc12
inactive: activity, negative = inhibition [1, 6] 22.9% | Potency [2] > 46 µM | Potency [3] > 46 µM | outcome [4] | Potency [5]

CCCN(CCC)[C@H]1CCc2c(F)ccc(O)c2C1
inactive: activity, negative = inhibition [1, 6] 3.16% and 1.48% | Potency [2] > 46 µM | Potency [3] > 46 µM | outcome [4] | Potency [5]

O=[N+]([O-])c1cc(O)c(O)c([N+](=O)[O-])c1
inactive: activity, negative = inhibition [1, 6] 48.1% | Potency [2] > 46 µM | Potency [3] > 46 µM | outcome [4] | Potency [5]

O=[N+]([O-])c1ccc2nc(N3CCNCC3)ccc2c1
inactive: activity, negative = inhibition [1, 6] 2.58% | Potency [2] > 46 µM | Potency [3] > 46 µM | outcome [4] | Potency [5]

CC(C)NP(=O)(NC(C)C)OP(=O)(NC(C)C)NC(C)C
inactive: activity, negative = inhibition [1, 6] -17.3% | Potency [2] > 46 µM | Potency [3] > 46 µM | outcome [4] | Potency [5]

CCCN(CCC)[C@@H]1CCc2cccc(O)c2C1
inactive: activity, negative = inhibition [1, 6] -0.802% | Potency [2] > 46 µM | Potency [3] > 46 µM | outcome [4] | Potency [5]

C[N+](C)(C)CCOC(=O)CBr
inactive: activity, negative = inhibition [1, 6] -5.3% | Potency [2] > 46 µM | Potency [3] > 46 µM | outcome [4] | Potency [5]

C[N+]1(C)CCN(c2ccccc2)CC1
inactive: activity, negative = inhibition ([1]; at 17.2 µM (top of the series)) -10% | activity, negative = inhibition ([1]; at 38 µM (top of the series)) -4.82% | Potency [2] > 46 µM and > 20.6 µM | Potency [3] > 46 µM | outcome [4] | Potency [5]

CC(C)[C@@]1(NC(=O)[C@@H]2C[C@@H]3c4cccc5[nH]cc(c45)C[C@H]3N(C)C2)O[C@@]2(O)[C@@H]3CCCN3C(=O)[C@H](Cc3ccccc3)N2C1=O
inactive: activity, negative = inhibition [1, 6] -26.4% [at 17.2 µM] | Potency [2] > 20.6 µM

COc1ccc(OC)c(C(O)C(C)N)c1 (centres undefined)
inactive: activity, negative = inhibition [1, 6] 2.12% [at 17.2 µM] | Potency [2] > 20.6 µM

NC(=O)c1cc(N2CC2)c([N+](=O)[O-])cc1[N+](=O)[O-]
inactive: activity, negative = inhibition [1, 6] 19.5% | Potency [2] > 46 µM | Potency [3] > 46 µM | outcome [4] | Potency [5]

CP(=O)(O)C1=CCNCC1
inactive: activity, negative = inhibition [1, 6] -9.22% | Potency [2] > 46 µM | Potency [3] > 46 µM | outcome [4] | Potency [5]

O=C(O)c1cc[c]([Hg][Cl])cc1
inactive: activity, negative = inhibition [1, 6] -0.208% | Potency [2] > 46 µM | Potency [3] > 46 µM | outcome [4]

c1cc2c(c(NC3=NCCN3)c1)CCCC2
inactive: activity, negative = inhibition [1, 6] 4.34% [at 7.69 µM] | Potency [2] > 46 µM | Potency [3] > 9.22 µM | activity change, negative = inhibition [4] 3.19% [at 11.4 µM] | Potency [5]

N#CCCN
inactive: activity, negative = inhibition [1, 6] 20.4% | Potency [2] > 46 µM | Potency [3] > 46 µM | outcome [4] | Potency [5]

CN1CCC(c2c[nH]c3ccc(O)cc23)CC1
inactive: activity, negative = inhibition [1, 6] -0.0693% | Potency [2] > 46 µM | Potency [3] > 46 µM | outcome [4] | Potency [5]
